Experimental findings from PMC10726135, “HNF4α isoforms regulate the circadian balance between carbohydrate and lipid metabolism in the liver” are described below.

In all, about 18,000 sequences were measured (“log2 normalized intensity”: median about 0.39, highest 2% from about 6.6 on). The full list was thinned out, with the highest values kept by preference.

For the assay, the target named is T1, HNF4alpha2 (COS-7 nuclear extract) (Homo sapiens, UniProt P41235 1-474).
T1 sequence: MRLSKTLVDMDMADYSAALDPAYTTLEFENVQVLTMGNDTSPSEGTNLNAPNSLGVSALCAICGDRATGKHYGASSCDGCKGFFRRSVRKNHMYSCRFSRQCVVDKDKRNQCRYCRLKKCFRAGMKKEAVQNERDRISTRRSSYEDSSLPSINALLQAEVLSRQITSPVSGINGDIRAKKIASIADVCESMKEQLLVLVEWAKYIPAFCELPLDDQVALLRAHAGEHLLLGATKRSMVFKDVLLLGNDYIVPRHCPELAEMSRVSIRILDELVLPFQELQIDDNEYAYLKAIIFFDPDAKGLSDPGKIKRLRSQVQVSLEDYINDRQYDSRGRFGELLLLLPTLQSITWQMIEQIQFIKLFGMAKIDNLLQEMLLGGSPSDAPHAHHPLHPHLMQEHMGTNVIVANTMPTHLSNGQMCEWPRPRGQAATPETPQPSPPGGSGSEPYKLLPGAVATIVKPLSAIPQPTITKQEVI
In words: protein-binding microarray; COS-7 nuclear extract on double-stranded Agilent 4x180k PBM; binding buffer, salt, pH and temperature not given in the material; high values mean tight binding. Conditions: chain copies: 2; label: 3' end of strand 1 on the slide; dsDNA, one strand shown. The procedure, abridged:
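The binding signal is Agilent software's gProcessedSignal after background correction and normalization. Arrays were a custom Agilent SurePrint G3 4x180k design of double-stranded ~60-nt oligonucleotides with ~44,000 test sequences in quadruplicate, probed with nuclear extracts of COS-7 cells transiently expressing a human HNF4α isoform. Scans were made at 2-µm resolution on an Agilent G2565CA scanner.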
With “ATCGCCCTTTGAGGAGGCCTTTCCTGACCCGCCTAGGGAGATTAGAGTATCGGTCGA”, the binding signal was 2.78 log2 normalized intensity.
Turning to “GAAGGAGCACCAATGACCTTTGACCCTTCTGCCTAGGGAGATTAGAGTATCGGTCGA”, the binding signal stood at 11.1 log2 normalized intensity.
Next, “CAACTGACATCTGGAAATGTTTGTAGGGACGCCTAGGGAGATTAGAGTATCGGTCGA”: 0.308 log2 normalized intensity; “AATTCACGTCATTTTGTCACCTACATGTGAGCCTAGGGAGATTAGAGTATCGGTCGA”: 1.67 log2 normalized intensity; “ATGCATAGAAGTATGTCTGGGATTTGAAGGGCCTAGGGAGATTAGAGTATCGGTCGA”: -0.542 log2 normalized intensity.
For “CTCTGCAGAGGCTTCCTCTTTGGTGCAAAGGCCTAGGGAGATTAGAGTATCGGTCGA”, the binding signal came to -0.855 log2 normalized intensity.
Then “GGCATGGGAAGCAGTGAGGGTGGGTTCAAAGCCTAGGGAGATTAGAGTATCGGTCGA”, with 0.803 log2 normalized intensity; and “TCCTGATCCCTGAGGTCGGGGCCTGGTCTGGCCTAGGGAGATTAGAGTATCGGTCGA”, with 0.683 log2 normalized intensity.
With “GCACTGATAAGCGTATTTCAACCTTTGATCGCCTAGGGAGATTAGAGTATCGGTCGA”, the binding signal was determined as 7.8 log2 normalized intensity.
Then “TTGTAGCCTCATTTCACCTTTGGTCTTTGGGCCTAGGGAGATTAGAGTATCGGTCGA”, with 4.78 log2 normalized intensity.
On to “AAACAATGACCTCTGCACCCTTCCCTGAGTGCCTAGGGAGATTAGAGTATCGGTCGA”, for which the binding signal is 3.51 log2 normalized intensity.
In the case of “CTAGGCAATCCCATGACCTTTGTACTAATGGCCTAGGGAGATTAGAGTATCGGTCGA”, the binding signal was 7.57 log2 normalized intensity.
Next, “GTCTTGAGCGCAAATGATCAAAGGTCGGTTGCCTAGGGAGATTAGAGTATCGGTCGA”: 5.6 log2 normalized intensity; “TTGAGCTGGATGACCTTTGTCCTGGCACAAGCCTAGGGAGATTAGAGTATCGGTCGA”: 7.13 log2 normalized intensity; “AGCCTCTATGTCAGGCCATTTCACCTTTGCGCCTAGGGAGATTAGAGTATCGGTCGA”: 3.72 log2 normalized intensity.
Next, “GATGGAGATCATCCTGCAGTTCCTGATCTTGCCTAGGGAGATTAGAGTATCGGTCGA”: -0.826 log2 normalized intensity.
As to “GCGGCTTCAGAGGCCAGCAGTGCTTTTCCCGCCTAGGGAGATTAGAGTATCGGTCGA”, the binding signal came out at -0.963 log2 normalized intensity.
For “TCTTTGTTCAGAGGGCATGTTGAGTGGAATGCCTAGGGAGATTAGAGTATCGGTCGA”, the binding signal stood at 2.13 log2 normalized intensity.
Next, “CACCCCCATCTATGCACTCTCACCTTGGGGGCCTAGGGAGATTAGAGTATCGGTCGA”: 0.591 log2 normalized intensity.
Regarding “TGAATATGTACATGGACTTTGAACCAAGATGCCTAGGGAGATTAGAGTATCGGTCGA”, the binding signal came out at 8.36 log2 normalized intensity.
Then “GCAGAGCAGTTTAGAGAAAGGGTCAAAGGTGCCTAGGGAGATTAGAGTATCGGTCGA”, with 5.29 log2 normalized intensity; and “TAGCCTTATCTCAGATGAGACTTTGGACTTGCCTAGGGAGATTAGAGTATCGGTCGA”, with 7.96 log2 normalized intensity.
“CCCGCCTTTGACACAGGCGACCTTCGCTCGGCCTAGGGAGATTAGAGTATCGGTCGA”: the binding signal worked out at 5.17 log2 normalized intensity.
Next, “TGCTTTCTTATCTGGGGGCCATTCCTCTATGCCTAGGGAGATTAGAGTATCGGTCGA”: 1.1 log2 normalized intensity; “TTTTTTTTCTTAATTGCCCTTTGCCCTTTGGCCTAGGGAGATTAGAGTATCGGTCGA”: 8.54 log2 normalized intensity.
Next, “GTTGAGGAGTTTGTACTTTATCCTACAAGGGCCTAGGGAGATTAGAGTATCGGTCGA”: 2.25 log2 normalized intensity; “CTACTACTTGACCTTTGAAACATATCCAGAGCCTAGGGAGATTAGAGTATCGGTCGA”: 5.48 log2 normalized intensity.
Next, “GGGTGAAAGGGACTCATCTCCAAACGAGACGCCTAGGGAGATTAGAGTATCGGTCGA”: -0.986 log2 normalized intensity; “TCTTCAGGCTGGGGCCCCATCGACCTTTGCGCCTAGGGAGATTAGAGTATCGGTCGA”: 6.79 log2 normalized intensity.
“CCTTTGACCTTCGGCTTCCCCAGAGAAAGAGCCTAGGGAGATTAGAGTATCGGTCGA”: the binding signal is 3.03 log2 normalized intensity.
As for “TCAGGACTCTAACTGGCTTTAAGAGGAATGGCCTAGGGAGATTAGAGTATCGGTCGA”, the binding signal was -0.943 log2 normalized intensity.
Next, “TGCCCTTTGTCCAGGGTGAGAGGGACCCTTGCCTAGGGAGATTAGAGTATCGGTCGA”: 2.41 log2 normalized intensity; “GGCTGATGACCTTTGACTGAGATGGGAGCAGCCTAGGGAGATTAGAGTATCGGTCGA”: 4.03 log2 normalized intensity; “GGCACAGTAACCTGACCCCCAGTGGAATGTGCCTAGGGAGATTAGAGTATCGGTCGA”: 3.32 log2 normalized intensity.
Next, “ACTTGTTCCCTGTCGCTATCTTATCTGGGCGCCTAGGGAGATTAGAGTATCGGTCGA”: 1.62 log2 normalized intensity.
Next, “CCTGTTTGACCTTCGAACCCTTGCCATTTAGCCTAGGGAGATTAGAGTATCGGTCGA”: 7.04 log2 normalized intensity; “GCCTTGCTGAGGAATTTGGACTTCAGCCCAGCCTAGGGAGATTAGAGTATCGGTCGA”: 6.11 log2 normalized intensity; “CTATGACCTTTCACCTTTTAGCTTGGCATGGCCTAGGGAGATTAGAGTATCGGTCGA”: 4.41 log2 normalized intensity.
With “TCTGCAAACACCCCTCCCCCACACAGACAAGCCTAGGGAGATTAGAGTATCGGTCGA”, the binding signal is 5.01 log2 normalized intensity.
Next, “TCTAAGACCCATCCCTCAGGGTCCATATCCGCCTAGGGAGATTAGAGTATCGGTCGA”: 2.84 log2 normalized intensity.
With “TGGGGTATCAGGTGGTGATGGTGGGAGGGAGCCTAGGGAGATTAGAGTATCGGTCGA”, the binding signal was determined as 0.113 log2 normalized intensity.
Next, “CTTTCATACGTTTAACAGTTCCTCCTGGAAGCCTAGGGAGATTAGAGTATCGGTCGA”: 1.18 log2 normalized intensity; “TAGGAGACTGTCTTAGGAAAGAACAGGTCAGCCTAGGGAGATTAGAGTATCGGTCGA”: 1.14 log2 normalized intensity.
Turning to “TGGTGCCCTCTGAGTGTTTGACCTTTCACCGCCTAGGGAGATTAGAGTATCGGTCGA”, the binding signal stood at 7.66 log2 normalized intensity.
As to “TGGGTTCTTGCCCTTTGGTCTGGAACACAGGCCTAGGGAGATTAGAGTATCGGTCGA”, the binding signal was determined as 3.31 log2 normalized intensity.
Then “GGAACCCCACCCCCACGCCCCCCAGCGGAAGCCTAGGGAGATTAGAGTATCGGTCGA”, with 7.16 log2 normalized intensity.
